Results taken from PubChem BioAssay.
For some of these results: Results with a measured potency or affinity are listed apart. Active and inactive are the calls of the source. Unless noted, no rule for the calls is given here.

Assays:
[1] = antimalarial activity against Dd2 strain (AID 2302;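 active = growth inhibition above 50% at the single 2 µM test dose, taken to imply half-maximal potency below 2 µM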;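 also: 0% = DMSO untreated growth and 100% = chloroquine plus artemisinin killed control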); conditions: P. falciparum Dd2 in RBCs, LDH growth readout, 72 h; at 2 µM; hits give high values
[2] = HepG2 cytotoxicity, primary screen, cytotoxicity control for P. falciparum antimalarial project, cell-based, ATP luminescence (AID 2303;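 active = inhibition above 50%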;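 also: 0% = DMSO wells and 100% = digitonin-killed cells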); conditions: HepG2 viability, 24-48 h, at 10 µM, hits give high values
[3] = molecular target: L-lactate dehydrogenase (Plasmodium falciparum (isolate CDC / Honduras)) (UniProt Q27743); test: PfLDH activity inhibition – cell lysate, 3D7 strain, counter-screen for P. falciparum growth inhibition project (AID 2304);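 also: 0% = vehicle and 100% = reference inhibitor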; conditions: P. falciparum 3D7 crude extract, LDH APAD/NBT absorbance; at 2 µM; hits give high values
[4] = inhibition of 3D7 malaria parasite growth – strain 3D7 (AID 2306);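 also: 0% = DMSO wells and 100% = chloroquine plus artemisinin control wells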; conditions: P. falciparum 3D7 erythrocytic growth, LDH absorbance, 72 h; at 2 µM; hits give high values
[5] = molecular target: Calcium-dependent protein kinase 1 (Plasmodium falciparum (isolate 3D7)) (UniProt P62344); test: PfCDPK1 kinase inhibitors, biochemical, TCAMS library (AID 1159585; cut-off not given, nearly all actives have IC50 up to about 0.98 µM;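 also: inhibitors leave more ATP so luminescence rises with inhibition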); conditions: recombinant PfCDPK1, Kinase-Glo ATP depletion luminescence
[6] = molecular target: Plasmodium falciparum protein kinase 6 (PK6, PF3D7_1337100) (UniProt Q8IDW1); test: PfPK6 kinase inhibitors, biochemical, TCAMS library (AID 1159586); conditions: recombinant PfPK6, Kinase-Glo ATP depletion luminescence
[7] = molecular target: Protein kinase 7 (PK7), Plasmodium falciparum 3D7 (PF3D7_0213400) (UniProt Q7YTF7); test: inhibition of Plasmodium PK7 catalytic activity – biochemical, TCAMS antimalarial set, Kinase-Glo luminescence (AID 1159587); conditions: recombinant PfPK7, Kinase-Glo ATP depletion luminescence
[8] = molecular target: Calcium-dependent protein kinase 4 (Plasmodium falciparum (isolate 3D7)) (UniProt Q8IBS5); test: PfCDPK4 kinase inhibitors, biochemical, TCAMS library (AID 1159588; cut-off not given, nearly all actives have IC50 up to about 0.91 µM); conditions: recombinant PfCDPK4, Kinase-Glo ATP depletion luminescence
Calcium-dependent protein kinase 4 (Plasmodium falciparum (isolate 3D7)), sequence (Q8IBS5 whole entry, looked up): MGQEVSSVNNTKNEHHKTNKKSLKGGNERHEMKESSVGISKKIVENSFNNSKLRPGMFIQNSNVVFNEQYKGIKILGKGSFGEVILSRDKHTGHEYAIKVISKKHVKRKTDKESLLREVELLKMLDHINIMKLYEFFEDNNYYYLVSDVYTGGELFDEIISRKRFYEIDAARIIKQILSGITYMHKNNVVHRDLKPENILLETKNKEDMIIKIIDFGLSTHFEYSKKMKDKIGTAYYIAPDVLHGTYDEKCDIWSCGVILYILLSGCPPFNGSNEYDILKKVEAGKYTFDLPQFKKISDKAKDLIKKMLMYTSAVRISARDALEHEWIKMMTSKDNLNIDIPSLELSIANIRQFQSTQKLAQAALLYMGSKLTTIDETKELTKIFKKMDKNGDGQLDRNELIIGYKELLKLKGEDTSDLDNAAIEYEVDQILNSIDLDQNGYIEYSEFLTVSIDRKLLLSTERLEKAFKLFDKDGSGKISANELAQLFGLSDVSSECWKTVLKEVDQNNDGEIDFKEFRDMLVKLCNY

Plasmodium falciparum protein kinase 6 (PK6, PF3D7_1337100), sequence (Q8IDW1 1-305): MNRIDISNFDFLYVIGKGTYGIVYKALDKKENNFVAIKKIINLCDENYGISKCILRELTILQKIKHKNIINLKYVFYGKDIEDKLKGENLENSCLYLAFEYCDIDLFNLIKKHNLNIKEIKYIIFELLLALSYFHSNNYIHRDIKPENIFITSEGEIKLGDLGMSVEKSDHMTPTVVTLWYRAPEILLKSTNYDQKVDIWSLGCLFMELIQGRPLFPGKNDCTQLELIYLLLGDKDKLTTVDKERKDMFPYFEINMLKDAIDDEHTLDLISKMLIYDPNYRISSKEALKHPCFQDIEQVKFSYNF
Calcium-dependent protein kinase 1 (Plasmodium falciparum (isolate 3D7)), sequence (P62344 whole entry, looked up): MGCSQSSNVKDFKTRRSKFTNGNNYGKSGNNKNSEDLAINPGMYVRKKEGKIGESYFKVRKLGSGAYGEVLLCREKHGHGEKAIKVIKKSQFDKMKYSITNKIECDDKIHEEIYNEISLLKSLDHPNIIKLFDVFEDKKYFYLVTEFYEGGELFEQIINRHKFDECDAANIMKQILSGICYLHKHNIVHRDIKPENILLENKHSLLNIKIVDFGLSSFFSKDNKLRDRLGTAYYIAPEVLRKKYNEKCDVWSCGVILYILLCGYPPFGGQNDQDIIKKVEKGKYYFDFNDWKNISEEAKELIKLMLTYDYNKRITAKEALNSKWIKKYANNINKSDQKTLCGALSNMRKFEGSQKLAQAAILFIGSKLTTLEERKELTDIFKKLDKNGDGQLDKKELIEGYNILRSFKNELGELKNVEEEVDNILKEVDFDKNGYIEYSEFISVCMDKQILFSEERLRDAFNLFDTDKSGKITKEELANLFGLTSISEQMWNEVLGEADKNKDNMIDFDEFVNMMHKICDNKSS
Protein kinase 7 (PK7), Plasmodium falciparum 3D7 (PF3D7_0213400), sequence (Q7YTF7 1-343): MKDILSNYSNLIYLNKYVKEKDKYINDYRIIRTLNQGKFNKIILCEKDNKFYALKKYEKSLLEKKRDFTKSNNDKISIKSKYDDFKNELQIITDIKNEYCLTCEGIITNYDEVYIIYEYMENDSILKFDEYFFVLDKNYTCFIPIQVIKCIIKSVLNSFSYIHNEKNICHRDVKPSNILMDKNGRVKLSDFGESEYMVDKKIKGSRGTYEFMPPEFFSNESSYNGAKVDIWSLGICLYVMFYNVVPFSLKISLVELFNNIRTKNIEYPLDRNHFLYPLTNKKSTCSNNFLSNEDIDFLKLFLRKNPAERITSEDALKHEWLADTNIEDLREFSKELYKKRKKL
L-lactate dehydrogenase (Plasmodium falciparum (isolate CDC / Honduras)), sequence (Q27743 whole entry, looked up): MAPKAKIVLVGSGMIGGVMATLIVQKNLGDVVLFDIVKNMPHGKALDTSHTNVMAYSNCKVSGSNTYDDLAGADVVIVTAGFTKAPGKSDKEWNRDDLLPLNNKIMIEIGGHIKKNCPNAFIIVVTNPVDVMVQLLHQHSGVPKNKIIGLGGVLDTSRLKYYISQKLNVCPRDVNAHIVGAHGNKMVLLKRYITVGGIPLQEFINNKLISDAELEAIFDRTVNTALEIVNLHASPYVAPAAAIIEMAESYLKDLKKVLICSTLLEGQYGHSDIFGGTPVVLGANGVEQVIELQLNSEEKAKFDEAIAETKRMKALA

N#Cc1ccc(CN2CCC(Oc3ccc(NC(=O)c4ccco4)cc3Cl)C2)cc1 (stereo not drawn)
inactive: inhibition [2] 13% | inhibition [3] -2% | outcome [5] | outcome [6] | outcome [7] | outcome [8]
active: growth inhibition [1] 95% | growth inhibition [4] 95%

NC(=O)C1CCN(Cc2cccc(-c3cccc(-c4nc5ccc(C(F)(F)F)cc5[nH]4)c3)c2)CC1
active: growth inhibition [1] 100% | growth inhibition [4] 100%
inactive: inhibition [2] 16% | inhibition [3] 3% | outcome [5] | outcome [6] | outcome [7] | outcome [8]

FC(F)(F)c1ccc(CNCC2CCN(Cc3ccc4c(c3)OCO4)CC2)cc1
inactive: growth inhibition [1] 12% | inhibition [2] 27% | inhibition [3] -5% | outcome [5] | outcome [6] | outcome [7] | outcome [8]
active: growth inhibition [4] 80%

NCc1ccc(CNCc2cccc(-c3cccc(-c4nc5ccccc5[nH]4)c3)c2)cc1
active: growth inhibition [4] 101%
inactive: growth inhibition [1] 11% | inhibition [2] 7% | inhibition [3] -7% | outcome [5] | outcome [6] | outcome [7] | outcome [8]

CCn1c(Cc2ccccc2)nnc1Sc1ccc([N+](=O)[O-])c(C#N)c1
active: growth inhibition [1] 72% | growth inhibition [4] 93%
inactive: inhibition [2] 8% | inhibition [3] -5% | outcome [5] | outcome [6] | outcome [7] | outcome [8]

CCn1c(=O)c(C(=O)Nc2cc(Cl)c(OC)cc2OC)nc2ccccc21
active: growth inhibition [1] 84% | growth inhibition [4] 86%
inactive: inhibition [2] 19% | inhibition [3] 6% | outcome [5] | outcome [6] | outcome [7] | outcome [8]

CCCCCCN=C(N)c1ccc2nc(-c3ccc(O)cc3)[nH]c2c1
inactive: inhibition [2] -3% | inhibition [3] 1% | outcome [5] | outcome [6] | outcome [7] | outcome [8]
active: growth inhibition [1] 99% | growth inhibition [4] 100%

COc1ccc(NC(=O)[C@H](Cc2ccccc2)Nc2cc(C)nc(NCc3ccccc3C)n2)cc1
inactive: inhibition [2] 16% | inhibition [3] 2% | outcome [5] | outcome [6] | outcome [7] | outcome [8]
active: growth inhibition [1] 71% | growth inhibition [4] 101%

COc1cc2nccc(Nc3ccc4c(cnn4Cc4ccccc4F)c3)c2cc1OC
active: growth inhibition [1] 91% | inhibition [2] 55% | growth inhibition [4] 101%
inactive: inhibition [3] -8% | outcome [5] | outcome [6] | outcome [7] | outcome [8]

C=C(C)CSc1nc2c(c(=O)n1Cc1ccco1)C1(CCCCC1)Cc1ccccc1-2
active: growth inhibition [1] 68% | growth inhibition [4] 97%
inactive: inhibition [2] 2% | inhibition [3] -9% | outcome [5] | outcome [6] | outcome [7] | outcome [8]

CNCCNCc1cccc(-c2ccc(-c3nc4c(C)cccc4[nH]3)cc2)c1
active: growth inhibition [4] 98%
inactive: growth inhibition [1] 21% | inhibition [2] 17% | inhibition [3] -1% | outcome [5] | outcome [6] | outcome [7] | outcome [8]

CCn1c(-c2nonc2N)nc2cnc(Oc3cccc(NC(=O)c4ccc(OCCN(C(C)C)C(C)C)cc4)c3)cc21
active: inhibition [2] 63% | growth inhibition [4] 97%
inactive: growth inhibition [1] 10% | inhibition [3] -6% | outcome [5] | outcome [6] | outcome [7] | outcome [8]

Cn1ncc2c3c(CCN4CCC(NCc5ccc6c(c5)NC(=O)CO6)CC4)c(Cl)cnc3ccc21
inactive: inhibition [2] 18% | inhibition [3] -2% | outcome [5] | outcome [6] | outcome [7] | outcome [8]
active: growth inhibition [1] 92% | growth inhibition [4] 101%

CCCCc1ccc(-c2ccc(-c3c(C)[nH]c(C)c(Br)c3=O)cn2)cc1
active: growth inhibition [1] 96% | growth inhibition [4] 98%
inactive: inhibition [2] -7% | inhibition [3] 1% | outcome [5] | outcome [6] | outcome [7] | outcome [8]

CCc1cn2c3c(cc(C(=O)N[C@@H](Cc4ccccc4)[C@H](O)CNC(C)C)cc13)N(C)S(=O)(=O)C2
inactive: inhibition [2] 16% | inhibition [3] 8% | outcome [5] | outcome [6] | outcome [7] | outcome [8]
active: growth inhibition [1] 98% | growth inhibition [4] 98%

CC(C)COc1ccc(Cl)cc1Cc1nc(-c2nc3ccc(CN4CCCC4)cc3[nH]2)co1
active: growth inhibition [1] 66% | inhibition [2] 50% | growth inhibition [4] 101%
inactive: inhibition [3] -1% | outcome [5] | outcome [6] | outcome [7] | outcome [8]

COc1ccc(/C=C/C(=O)N2CCc3cc4nccc(N5CCN6CCC[C@H]6C5)c4cc32)cc1
inactive: inhibition [2] -3% | inhibition [3] -9% | outcome [5] | outcome [6] | outcome [7] | outcome [8]
active: growth inhibition [1] 98% | growth inhibition [4] 100%

CON(C)C(=O)[C@@H](CCCCNC(=O)OCc1ccccc1)NC(=O)OC(C)(C)C
inactive: growth inhibition [1] -1% | inhibition [2] 5% | inhibition [3] -4% | outcome [5] | outcome [6] | outcome [7] | outcome [8]
active: growth inhibition [4] 98%

O=C(/C=C/c1ccc(Cl)c(Cl)c1)NC1CCC(CN2CCC(c3cc4ccccc4[nH]3)CC2)CC1 (stereo not drawn)
active: growth inhibition [4] 96%
inactive: growth inhibition [1] -7% | inhibition [2] 19% | inhibition [3] 1% | outcome [5] | outcome [6] | outcome [7] | outcome [8]

c1ccc2c3c(ccc2c1)Sc1c(ccc2ccccc12)N3
inactive: growth inhibition [1] 31% | inhibition [2] -7% | inhibition [3] 0% | outcome [5] | outcome [6] | outcome [7] | outcome [8]
active: growth inhibition [4] 92%

Cc1ccc(-c2nc3ccccc3o2)cc1NCc1cc(Cc2ccccc2)ccc1O
inactive: inhibition [2] 45% | inhibition [3] -4% | outcome [5] | outcome [6] | outcome [7] | outcome [8]
active: growth inhibition [1] 50% | growth inhibition [4] 82%

CN1CCC(NCc2cccc(-c3nn(C)c4nc(NC5CCCC5)ncc34)c2)CC1
inactive: growth inhibition [1] 44% | inhibition [2] 1% | inhibition [3] -2% | outcome [5] | outcome [6] | outcome [7] | outcome [8]
active: growth inhibition [4] 98%

CCOC(=O)c1ccc(COc2ccc(C)nc2)cc1
active: growth inhibition [4] 100%
inactive: growth inhibition [1] -7% | inhibition [2] 14% | inhibition [3] -8% | outcome [5] | outcome [6] | outcome [7] | outcome [8]

Cc1noc(C)c1-c1ccc2c(Nc3ccccc3C(C)(C)C)c(C(=O)NCc3cccc4ccccc34)cnc2c1
inactive: inhibition [2] 4% | inhibition [3] -2% | outcome [5] | outcome [6] | outcome [7] | outcome [8]
active: growth inhibition [1] 64% | growth inhibition [4] 96%

CN1CCC(N(Cc2ccc(N3CCN(Cc4c[nH]c5ccc(Cl)cc45)CC3)nc2)C2CC2)CC1
inactive: inhibition [3] -2% | outcome [5] | outcome [6] | outcome [7] | outcome [8]
active: growth inhibition [1] 76% | inhibition [2] 96% | growth inhibition [4] 100%

CCCCN1CCCN(Cc2cccc(NC(=O)c3ccc(-c4ccccc4)cc3)c2)CC1
inactive: growth inhibition [1] 8% | inhibition [2] 19% | inhibition [3] 5% | outcome [5] | outcome [6] | outcome [7] | outcome [8]
active: growth inhibition [4] 92%

CN1CCC(N2CCC(Oc3cccc(C(=O)NCCCC4CCCC4)c3)CC2)CC1
active: growth inhibition [4] 101%
inactive: growth inhibition [1] 48% | inhibition [2] 41% | inhibition [3] -3% | outcome [5] | outcome [6] | outcome [7] | outcome [8]

O=C(/C=C/c1ccc(Cl)c(Cl)c1)NCCCCCN1CCC(NC(=O)c2ccc3ccccc3c2)CC1
active: growth inhibition [4] 87%
inactive: growth inhibition [1] 20% | inhibition [2] 8% | inhibition [3] -2% | outcome [5] | outcome [6] | outcome [7] | outcome [8]

CC(C)c1cccc(OCC2CCN(c3ncc(C(=O)Nc4ccccc4)cc3Cl)CC2)c1
inactive: inhibition [2] 9% | inhibition [3] -2% | outcome [5] | outcome [6] | outcome [7] | outcome [8]
active: growth inhibition [1] 88% | growth inhibition [4] 89%

N#Cc1ccc(-c2ccc(OCC(O)CN3CCCN(C(=O)C(c4ccc5c(c4)OCO5)N4CCN(C/C=C/c5ccccc5)CC4)CC3)cc2)cc1 (stereo not drawn)
active: growth inhibition [1] 77% | growth inhibition [4] 99%
inactive: inhibition [2] 25% | inhibition [3] 3% | outcome [5] | outcome [6] | outcome [7] | outcome [8]

Cc1cc(OCC2CCN(c3ccc(C(=O)NC4CC4)cn3)CC2)ccc1F
inactive: inhibition [2] 6% | inhibition [3] 3% | outcome [5] | outcome [6] | outcome [7] | outcome [8]
active: growth inhibition [1] 95% | growth inhibition [4] 94%

CCCC(CNC(=O)c1cc2c(Cl)cc(Cl)cc2[nH]1)CNc1cc(=O)c2ccccc2[nH]1 (stereo not drawn)
active: growth inhibition [1] 94% | growth inhibition [4] 100%
inactive: inhibition [2] 9% | inhibition [3] -5% | outcome [5] | outcome [6] | outcome [7] | outcome [8]

O=C(CCC1CCCC1)N(Cc1ccc(-c2ccc(CNCCc3ccccn3)cc2)cc1)CC1CCCCN1 (stereo not drawn)
active: growth inhibition [1] 69% | growth inhibition [4] 95%
inactive: inhibition [2] 32% | inhibition [3] 0% | outcome [5] | outcome [6] | outcome [7] | outcome [8]

Cc1nc(N)nc(N)c1-c1ccc2ccccc2c1
inactive: growth inhibition [1] 2% | inhibition [3] 6% | outcome [5] | outcome [6] | outcome [7] | outcome [8]
active: inhibition [2] 60% | growth inhibition [4] 97%

CCN1CCC(N(Cc2ccc(-c3ccc(C(F)(F)F)cc3)cc2)C(=O)Cn2c(CCc3cccc(F)c3F)cc(=O)c3c2CCCC3)CC1
inactive: inhibition [3] 0% | outcome [5] | outcome [6] | outcome [7] | outcome [8]
active: growth inhibition [1] 96% | inhibition [2] 55% | growth inhibition [4] 100%

N#Cc1ccccc1C(=O)N(Cc1cncn1Cc1cccc(F)c1)CC1CC1
active: growth inhibition [1] 92% | growth inhibition [4] 101%
inactive: inhibition [2] 0% | inhibition [3] -1% | outcome [5] | outcome [6] | outcome [7] | outcome [8]

Cc1ccc(C(=O)Nc2ccc(Nc3ccnc4cc(-c5nccs5)ccc34)cc2O)cc1
active: growth inhibition [1] 100% | inhibition [2] 100% | growth inhibition [4] 100%
inactive: inhibition [3] 3% | outcome [5] | outcome [6] | outcome [7] | outcome [8]

C[C@H](NC(=O)[C@H](Cc1ccccc1)NC(=O)OC(C)(C)C)C(=O)N[C@@H](CC1CCCCC1)C(O)CN (stereo partly drawn)
active: growth inhibition [1] 64% | growth inhibition [4] 96%
inactive: inhibition [2] -4% | inhibition [3] -5% | outcome [5] | outcome [6] | outcome [7] | outcome [8]

Cn1c(=O)c2nc(-c3ccc(Cl)cc3)nnc2n(CCCC#N)c1=O
active: growth inhibition [1] 98% | growth inhibition [4] 99%
inactive: inhibition [2] 6% | inhibition [3] 6% | outcome [5] | outcome [6] | outcome [7] | outcome [8]

CC[C@H]1CN2CCc3c([nH]c4ccccc34)[C@@H]2C[C@@H]1CC1c2cc(OC)c(OC)cc2CCN1C (stereo partly drawn)
inactive: growth inhibition [1] 45% | inhibition [2] 31% | inhibition [3] 5% | outcome [5] | outcome [6] | outcome [7] | outcome [8]
active: growth inhibition [4] 85%

O=C(NC1CCN(Cc2ccc3c(c2)OCCO3)CC1)c1ccc(-c2cccc(C(F)(F)F)c2)s1
active: inhibition [2] 99% | growth inhibition [4] 100%
inactive: growth inhibition [1] 35% | inhibition [3] 5% | outcome [5] | outcome [6] | outcome [7] | outcome [8]
